# Pf Dd2 growth: blocks growth of Plasmodium falciparum Dd2 parasites; P. falciparum Dd2 growth, SYBR Green, 72 h; active compounds read low; activity change, % at 10 µM; 94,000 compounds, 2.3% hits; AID 1159554; in the data active means activity change below about -80%; inconclusive means no clear call, values can overlap the other calls
# T cruzi growth-1: blocks T. cruzi growth in NIH3T3 culture; T. cruzi beta-gal in NIH3T3, GalScreen luminescence, 90 h; inhibition, % at 8.34 µM; 77,000 compounds, 5.9% hits;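 active means mean inhibition above about 93%, with at least 55% of replicates each passing it, limit read from the data, passing the limit was not always enough; inconclusive means only one of those two conditions holds; inactive means neither condition holds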
# C diff growth: blocks growth of Clostridium difficile | Clostridium difficile clinical isolate growth, OD600, 24 h; active compounds read low | growth activity, negative = inhibition, % at 16 µg/mL (by protocol) | 86,000 compounds, 0.25% hits | AID 1259249;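 active means mean growth activity at or below -80% and every replicate also at or below -80%; inconclusive means mean at or below -80% but some replicate above -80%; inactive means mean growth activity above -80%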;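 further: 0% = DMSO wells and -100% = levofloxacin 16 µg/mL wells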
# T cruzi growth-2: blocks T. cruzi growth in NIH3T3 host cells; shares compounds with T cruzi growth-1; T. cruzi beta-gal in NIH3T3, GalScreen luminescence, 90 h; inhibition, % at 8.35 µM; 5,600 compounds, 72% hits;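 active means mean replicate inhibition above about 95% and at least 55% of replicates individually reaching it, limit read from the data; inconclusive means only one of the two criteria is met; inactive means neither criterion is met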
# T cruzi growth-3: inhibitors of T. cruzi proliferation. inhibition, % at 2.09 µM. AID 651740. 5,600 compounds, 21% hits. shares compounds with T cruzi growth-1. T. cruzi beta-gal in NIH3T3, GalScreen luminescence, 90 h;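 active means mean inhibition above about 95%, with at least 55% of replicates also reaching it, limit read from the data; inconclusive means meets just one of the two conditions; inactive means meets neither condition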;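 further: plate controls were neutral control median for no effect and positive control median for full effect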
# NIH3T3 tox: NIH/3T3 (mouse) viability loss; cytotoxicity (signal decrease), % at 8.35 µM; shares compounds with T cruzi growth-1; 5,600 compounds, 14% hits; NIH/3T3 viability, CellTiter-Glo ATP luminescence, 90 h;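 active means mean signal decrease across replicates above about 35% based on untreated-well scatter, with enough replicates individually passing, limit read from the data; inconclusive means no rule stated though some were filed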;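 further: 0% = median of neutral control wells and 100% = median of positive control wells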
# 3T3 cytotox 2: NIH/3T3 (mouse) viability loss; shares compounds with T cruzi growth-1; NIH/3T3 viability, CellTiter-Glo ATP luminescence, 90 h; inhibition, % at 24.9 µM; 5,600 compounds, 56% hits; AID 651744;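 active means mean loss of cell viability signal at or above a set limit, and enough replicates individually reaching it; inconclusive means meets only the mean limit or only the replicate share; inactive means meets neither condition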;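 further: 0% = median of neutral control wells and 100% = median of positive control wells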
# Starred values were filed as active, the others as inactive; ? = inconclusive; . = no result shown. Rows were chosen to be rich in hits. Some 6.7% of all compounds tested hit in one or more screens of this group.
SMILES,Pf Dd2 growth,T cruzi growth-1,C diff growth,T cruzi growth-2,T cruzi growth-3,NIH3T3 tox,3T3 cytotox 2
CCCC#Cc1ccc2c(c1)O[C@H](CN(C)Cc1ccccn1)[C@H](C)CN([C@H](C)CO)S2(=O)=O,.,45,-11,.,.,.,.
CC(C)NC(=O)Nc1ccc2c(c1)C(=O)N([C@@H](C)CO)C[C@@H](C)[C@H](CN(C)C(=O)NC1CCCCC1)OCCCC[C@@H](C)O2,-51,97*,-2,38,-5,10,-1
CCC(=O)N1CC2(C1)CN(C(=O)CC)[C@@H](CO)c1[nH]c3cc(OC)ccc3c12,9,.,-2,.,.,.,.
CCCNC(=O)N(C)C[C@@H]1Oc2cc(C#CCN(C)C)ccc2S(=O)(=O)N([C@@H](C)CO)C[C@@H]1C,-19,49,-5,.,.,.,.
N#C[C@H]1N[C@H](CO)[C@H]1c1ccc(C#CC2CCCC2)cc1,4,101*,-6,99*,68,5,27*
C[C@H]1CN([C@@H](C)CO)C(=O)Cc2cc(NC(=O)Nc3cccc4ccccc34)ccc2O[C@H]1CN(C)Cc1ccc(Oc2ccccc2)cc1,-7,60,1,.,.,.,.
COc1ccccc1NC(=O)N1CCCCN2[C@H](CO)[C@@H](c3ccc(C#CC4CCCC4)cc3)[C@@H]2C1,-15,102*,30,98*,68,26,105*
CCNC(=O)C[C@H]1CC[C@@H]2[C@H](COc3ccc(NC(=O)Nc4c(C)noc4C)cc3C(=O)N2C)O1,-6,16,-1,.,.,.,.
Cc1noc(C)c1NC(=O)Nc1ccc2c(c1)C(=O)N([C@@H](C)CO)C[C@H](C)[C@H](CN(C)C(=O)Nc1ccc3c(c1)OCO3)O2,-7,5,-3,.,.,.,.
CN1C(=O)c2cc(NS(=O)(=O)c3ccc(F)cc3)ccc2OC[C@H]2O[C@H](CC(=O)O)CC[C@H]21,5,97*,2,?,28,12,-41
CN1C(=O)c2cc(NC(=O)Nc3cccc(Cl)c3)ccc2OC[C@@H]2O[C@H](CC(=O)O)CC[C@H]21,3,-168,-2,.,.,.,.
CC(C)NC(=O)Nc1ccc2c(c1)C(=O)N([C@@H](C)CO)C[C@H](C)[C@@H](CN(C)S(=O)(=O)c1cccs1)O2,6,-79,.,.,.,.,.
C[C@@H]1CN([C@@H](C)CO)C(=O)c2cccc(NS(=O)(=O)c3cn(C)cn3)c2O[C@@H]1CN(C)CC1CCCCC1,6,0,1,.,.,.,.
C[C@H]1CN([C@@H](C)CO)C(=O)c2cc(C#CC3CCCCC3)cnc2O[C@@H]1CN(C)S(=O)(=O)c1ccccc1,-30,?,1,111*,80,13,87*
COc1ccccc1CNC(=O)C[C@H]1CC[C@H](NC(C)=O)[C@H](CO)O1,2,-57,3,.,.,.,.
C[C@H](CO)N1C[C@H](C)[C@@H](CN(C)CC2CCCCC2)OCCCC[C@H](C)Oc2ccc(NC(=O)CCCCCC(=O)Nc3ccccc3N)cc2C1=O,-71,77,-2,.,.,.,.
COc1ccc2c3c(n(C)c2c1)[C@H](CO)N(C(=O)CN(C)C)CC31CN(Cc2nccs2)C1,-10,.,1,.,.,.,.
CNC[C@H]1Oc2cc(C#CC3(O)CCCC3)ccc2S(=O)(=O)N([C@@H](C)CO)C[C@H]1C,-8,-2,-2,.,.,.,.
COc1ccc(CN(C)C[C@@H]2OCCCC[C@@H](C)Oc3ccc(NC(=O)Nc4ccc(OC)cc4)cc3C(=O)N([C@H](C)CO)C[C@H]2C)cc1,?,90,.,.,.,.,.
CCCN(C)C[C@@H]1Oc2cc(C#Cc3ccc(F)cc3)ccc2S(=O)(=O)N([C@@H](C)CO)C[C@@H]1C,-64,85*,21,109*,?,?,106*
COc1cccc(-c2ccc3c(c2)O[C@@H](CN(C)C(=O)C2CCCCC2)[C@H](C)CN([C@@H](C)CO)S3(=O)=O)c1,-68,112*,0,105*,74,19,90*
CN(C)C(=O)c1cccc(-c2ccc([C@H]3[C@H](CO)N4CCCCN(Cc5cccnc5)C[C@@H]34)cc2)c1,12,101*,-10,107*,91,-5,-6

# Screening data: PubChem, Broad Institute
